Screening data as filed in PubChem BioAssay.
Sampled rows, rich in hits. Any-hit rate of the full collection: about 1.8%.
MsrA inhibitor = inhibits bovine methionine sulfoxide reductase A; purified bovine MsrA, absorbance read-out; inhibition, % at 15.5 µM; 0.75% of 360,000 active; AID 651718; in the data active = inhibition above about 4.5%;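 note: 0% = vehicle wells with enzyme and 100% = reference inhibitor wells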
GC-A act = GC-A (human) enzyme activation | activation, % at 10 µM | HEK293 GC-A cells, cGMP TR-FRET, EC30 ANP; 0% at EC30 ANP, 100% saturating ANP | 0.14% of 370,000 active | AID 1671463; in the data active = activation above about 40%
HTR2A ag = agonists of mouse serotonin 5-HT2A receptor (HTR2A) | 0.66% of 360,000 active | activation, % at 7.6 µM | P35363 | CHO-K1 mHTR2A beta-arrestin complementation, luminescence; percent of 30 µM serotonin response;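 active = activation above a run cutoff, the mean activation of all tested compounds plus 3 SD, cut at about 14% in these data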;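 note: 0% = plate median of compound wells and 100% = 30 µM serotonin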
GC-B act = GC-B (human) receptor activation; HEK293-GC-B cells, CNP EC30, cGMP TR-FRET; 0% at EC30 CNP, 100% saturating CNP; 0.11% of 370,000 active; AID 1920062; activation, % at 10 µM;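 active = activation at 10 µM reaching about 35% in either raw or pattern-adjusted values, limit read from the data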
MsrA act = activators of bovine methionine sulfoxide reductase A; purified bovine MsrA, absorbance read-out; activation, % at 10.6 µM; 0.3% of 360,000 active; AID 602163; in the data active = activation above about 7.5%;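 note: 0% = vehicle and 100% = reference activator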
MOR ag counter = OPRM1 agonism in mouse HTR2A counterscreen; 5.3% of 2,300 active; shares compounds with HTR2A ag; activation, % at 9.3 µM; U2OS OPRM1 beta-arrestin PathHunter, luminescence; DMSO 0%, DAMGO 9.3 µM 100%;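 active = mean activation above the mean of DMSO-only wells plus 3 SD, cut at about 0.5% in these data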
HTR2A ag conf = confirmation of mouse HTR2A serotonin receptor agonists. CHO-K1 PathHunter beta-arrestin recruitment, luminescence; DMSO 0%, 30 µM serotonin 100%. AID 624381. activation, % at 7.6 µM. 19% of 2,300 active. shares compounds with HTR2A ag;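 active = mean activation across triplicates above the hit threshold derived in the original primary screen, cut at about 15% in these data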
* marks the source's active call; other numbers are inactive results; · = no result given.

SMILES	MsrA inhibitor	GC-A act	HTR2A ag	GC-B act	MsrA act	MOR ag counter	HTR2A ag conf
COc1ccccc1CNC(=O)C[C@H]1CC[C@H]2[C@H](COc3ccc(NS(=O)(=O)c4ccc(C)cc4)cc3C(=O)N2C)O1	·	1	·	-3	·	·	·
C=CCNC(=O)NC[C@@]1(C(=O)OC)CC(=O)N(C)[C@@H]1c1ccccc1	·	0	·	0	·	·	·
O=C(Cc1ccccc1)NC1CCCCN(Cc2cccc(Cl)c2)C1=O (stereo not given)	·	0	·	2	·	·	·
CSCCCNC(=O)Cn1nc(Cc2ccncc2)c2ccccc2c1=O	·	5	·	0	·	·	·
COc1ccccc1C(=O)CSc1nnc(-c2ccncc2)n1-c1ccc(Cl)cc1	·	-9	·	-10	·	·	·
O=c1nc(-c2ccccc2)c2cc(Br)ccc2[nH]1	0	-8	3	-16	-13	·	·
CCNc1nc2c(c(=O)n(C)c(=O)n2C)n1Cc1ccc(Cl)cc1	0	28	11	27	-1	·	·
Cc1ccc(Nc2ncnc(N)n2)cc1	1	2	23*	-8	-10	0	-2
Cc1cc(CNC(=O)COc2ccccc2)c2ccccc2n1	0	-3	16*	0	-8	0	-4
CC(C)=CC(=O)N1CC[C@@H](N2CCN(c3ccccc3F)CC2)[C@H](O)C1	-1	0	17*	6	-3	0	43*
N#Cc1ccccc1Cn1c(=O)n(CCCC(=O)NCc2ccc3c(c2)OCO3)c(=O)c2ccccc21	1	2	15*	9	-3	0	-2
COC(=O)C1=C(C)N(Cc2ccccc2)C(=S)NC1c1cccc(Br)c1 (stereo not given)	0	0	·	-9	·	·	·
O=C(c1cc(-c2ccco2)on1)N1CCN(c2ccccc2)CC1	-1	0	30*	4	1	0	-1
CC(C)(C)C(=O)N(Cc1nc2ccccc2c(=O)[nH]1)Cc1cccs1	-1	-2	15*	-2	-12	-1	-6
CC(=O)Nc1ccc(NC(=O)CSc2nnc(-c3cccs3)o2)cc1	·	-2	·	-1	·	·	·
COc1ccc(C2CC(c3ccc4ccccc4c3)=NN2C(=O)COC(=O)C2CCC(=O)N2)cc1 (stereo not given)	0	7	15*	-1	-7	0	-1
O=C(NCCc1ccccc1)OCc1cn(-c2ccccc2Cl)nn1	·	2	·	-1	·	·	·
O=C(NCc1nnnn1-c1ccc(F)cc1)c1cc2ccccc2o1	1	1	3	1	-2	·	·
CCOC(=O)/C=C(\C)N1N=C(c2ccccc2)CC1c1ccccc1 (stereo not given)	1	-5	20*	-2	-7	-1	-3
CCn1cc(CN2CCN(Cc3ccsc3)C(CCO)C2)cn1 (stereo not given)	0	-1	15*	2	-6	0	5
O=C(Nc1ccncc1)c1ccccc1-c1ccccc1	1	-3	-2	-3	-4	·	·
O=S(=O)(CC1NCc2cc(F)ccc21)NC1CCCC1 (stereo not given)	·	1	·	6	·	·	·
COc1ccc(/C=N/NC(=S)Nc2cccc(C(=O)O)c2)cc1	4	-3	3	-5	-6	·	·
CCc1ccc2c(c1)C(=O)C(=O)N2CCS(=O)(=O)c1ccccc1	1	-10	21*	-8	-2	-1	2
Cc1cccc(/C(N)=N/OC(=O)c2ccncc2)c1	0	0	25*	-6	-1	0.6*	1
SMILES	MsrA inhibitor	GC-A act	HTR2A ag	GC-B act	MsrA act	MOR ag counter	HTR2A ag conf
NC(=O)c1c(NC(=O)c2ccncc2)sc2c1CCCC2	1	-4	18*	-7	-9	0	5
COc1ccccc1Nc1nnc(SCC(=O)N2CC(=O)Nc3ccccc32)s1	1	-5	18*	3	-8	-1	-4
COc1ccc(C(=O)N=C2SC3CS(=O)(=O)CC3N2c2ccc(C(C)=O)cc2)cc1 (stereo not given)	2	-2	16*	-3	-1	0	-5
O=C(Nc1ccccn1)c1ccc(S(=O)(=O)N2CCCCCC2)cc1	0	-2	15*	3	-9	0	-3
CN1C2CCC1CC(NS(=O)(=O)c1cccc(C(F)(F)F)c1)C2 (stereo not given)	-2	0	-1	-2	6	·	·
CCCC1CCC2(CC1)CCC2OC(=O)Nc1ccccc1OC (stereo not given)	·	-5	·	0	·	·	·
CCCCCCN1CCS(=O)(=O)N(Cc2ccc(Cl)cc2)C(C(=O)OC)C1 (stereo not given)	·	-1	·	0	·	·	·
CCc1ccccc1NC(=O)Nc1ccc(F)cc1F	-1	4	1	0	-5	·	·
O=C(CC1CS(=O)(=O)CC1CC(=O)Oc1ccccc1F)Oc1ccccc1F (stereo not given)	0	7	16*	-1	-2	0	-2
c1cncc(-c2nc(NCc3cccs3)c3ccccc3n2)c1	1	4	-1	8	-4	·	·
COc1ccc(N2CCN(C(=O)CCS(=O)(=O)c3ccc4c(c3)CCN4C(=O)C3CC3)CC2)cc1	0	-2	16*	1	-9	-1	-3
O=C(c1ccccc1C(=O)N1CCN(c2ccccc2)CC1)N1CCN(c2ccccc2)CC1	1	0	22*	-1	1	-1	-9
CCN(CC)S(=O)(=O)c1cc(NC(=O)CN2CCN(c3ccccn3)CC2)ccc1C	2	0	32*	1	-3	-1	94*
CC(=NC1CC1)c1c(-c2ccccc2)[nH]n(-c2nc3ccccc3s2)c1=O	1	0	15*	1	-2	-1	11
CCCc1nnc(NC(=O)c2ccncc2)s1	2	2	1	4	-8	·	·
Cc1ccc(NC(=O)OC2CC3CC2[C@H]2CCCCN2C3)cc1C (stereo not given in full)	·	-1	·	3	·	·	·
Cc1cc2oc(=O)cc(CN3CCN(c4ccc(Cl)c(Cl)c4)CC3)c2cc1Cl	-1	-3	17*	-3	-13	0	2
COc1ccc(C(=O)OCCN2CCN(C3CN(Cc4cn(Cc5ccccc5C(F)(F)F)nn4)S(=O)(=O)C3)CC2)cc1OC (stereo not given)	·	-1	·	-1	·	·	·
CC(=O)c1ccc(NC(=O)CCNS(=O)(=O)c2cccc3nonc23)cc1	0	-1	36*	-10	-1	-1	-4
